The nature of test [1]: ACEA_ER_80hr: ACEA Biosciences xCELLigence Real-Time Cell Analysis on Estrogen Receptor Agonism for Proliferation (AID 2282667; active means hit-call score of the fitted dose curve at least 0.9, where 1 is the maximum). Conditions: T47D proliferation, impedance (xCELLigence), 80 h. In outline:
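T-47D cells monitored by electrical impedance (xCELLigence) with compound present throughout; 80 h timepoint, positive-direction fitting versus DMSO. Eight-point 1:4 dilutions from 100 uM final, duplicate plates.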

Test [2] in a line: APR_HepG2_CellCycleArrest_24hr: Apredica 24-hour HepG2 Assay for Cell Cycle Arrest (AID 2282905).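 Further: cell cycle arrest scored as ratio of 2N to 4N nuclear DNA content.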 Conditions: imaging, actives raise or lower the signal. In outline: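 Readout: Hoechst 33342 nuclear DNA content by high-content fluorescent imaging, six images/well, 20x. Human HepG2 liver cells, 24 hr compound exposure, 0.39–200 uM, final DMSO 0.5% v/v. Gain or loss fitted relative to DMSO baseline.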

Test [3] is described as follows: APR_HepG2_NuclearSize_24hr: Apredica 24-hour HepG2 Assay for Nuclear Size (AID 2282907). As to conditions: high-content imaging, actives raise or lower the signal. In outline: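 Read-out: nuclear diameter from Hoechst 33342 (2 ug/mL) imaging of fixed HepG2 cells, 20x, six fields/well. Compounds ran at 0.39–200 uM for 24 hr, 0.5% DMSO final. Gain or loss was fitted bidirectionally relative to the DMSO baseline.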

Test [4] in a line: APR_HepG2_CellLoss_24hr: Apredica 24-hour HepG2 Assay for Cell Loss (AID 2282908).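 On AC50: fit in both directions so a hit may be cell loss or gain.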 Conditions: high-content imaging. In outline: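 Read-out: Hoechst 33342-stained nuclei counted by automated fluorescence imaging after formaldehyde fixation and Triton permeabilization. Ten concentrations, 0.39 to 200 uM, duplicate wells, 0.5% DMSO final. Gain or loss of signal fitted relative to DMSO baseline.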

A short description of test [5]: APR_HepG2_MicrotubuleCSK_24hr: Apredica 24-hour HepG2 Assay for Microtubule CSK Stabilty (AID 2282909). As to conditions: HepG2 microtubule cytoskeleton imaging, actives raise or lower the signal. In outline: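 Read-out: alpha-tubulin immunofluorescence intensity by automated high-content imaging of fixed HepG2 cells after 24 h compound treatment. Ten concentrations, 0.39 to 200 uM, in duplicate; DMSO 0.5% v/v. Taxol positive control; DMSO-normalized bidirectional curve fitting.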

A short description of test [6]: APR_HepG2_MitoticArrest_24hr: Apredica 24-hour HepG2 Assay for Mitotic Arrest (AID 2282910). As to conditions: high-content imaging, actives raise or lower the signal. In outline:
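HepG2, 24 hr dosing, 0.39–200 uM, 0.5% DMSO final. Formaldehyde-fixed, Triton-permeabilised, anti-phospho-histone H3 plus Hoechst. ArrayScan imaging at 20x; bidirectional fit vs DMSO baseline.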

A short description of test [7]: APR_HepG2_MitoMembPot_24hr: Apredica 24-hour HepG2 Assay for Mitochondrial Membrane Potential (AID 2282911). As to conditions: imaging, actives raise or lower the signal. The method, boiled down: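 HepG2 cells exposed 24 h to 0.39–200 uM compounds in duplicate, 0.5% v/v DMSO final. MitoTracker Red CMXRos 250 nM loaded 30 min before formaldehyde fixation; high-content imaging at 20x, bidirectional fit versus DMSO.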

Test [8] in a line: APR_HepG2_MitoMass_24hr: Apredica 24-hour HepG2 Assay for Mitochondrial Mass (AID 2282912). Conditions: high-content imaging, actives raise or lower the signal. The method, boiled down: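 HepG2, 24 hr dosing, 10 concentrations 0.39–200 uM in duplicate, DMSO 0.5% final. MitoTracker Red CMXRos 250 nM, 30 min pre-fix; 3.7% formaldehyde fix. Imaging-based fluorescence intensity; gain/loss fit vs DMSO baseline.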

A short description of test [9]: APR_HepG2_p53Act_24hr: Apredica 24-hour HepG2 Assay for p53 Activation (AID 2282913).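 Further: p53 protein immunofluorescence averaged per cell in HepG2 with Hoechst nuclei.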 Conditions: high-content imaging, actives raise or lower the signal. The method, boiled down: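 HepG2 cells exposed 24 h to compounds at 0.39–200 uM in duplicate, 0.5% v/v DMSO final; fixed, permeabilized, stained with anti-p53 antibody and Hoechst 33342; fluorescence imaging; bidirectional curve fit versus DMSO.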

The nature of test [10]: APR_HepG2_CellCycleArrest_72hr: Apredica 72-hour HepG2 Assay for Cell Cycle Arrest (AID 2282914). As to conditions: high-content imaging, actives raise or lower the signal. The method, boiled down: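 HepG2 cells exposed 72 h in duplicate to 0.39–200 uM compound, 0.5% DMSO final. Formaldehyde-fixed, Hoechst 33342-stained nuclei imaged at 20x, six fields per well; DNA content per valid cell quantified by cell-cycle image analysis, bidirectional fit versus DMSO.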

Test [11] can be described thus: APR_HepG2_CellLoss_72hr: Apredica 72-hour HepG2 Assay for Cell Loss (AID 2282915). Conditions: high-content imaging. In outline: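 HepG2 cells exposed 72 h to compound at 0.39–200 uM (10 concentrations, duplicate) in 0.5% DMSO. Fixed with 3.7% formaldehyde and Hoechst 33342-stained. Imaged at 20x; nuclear count gives cell number, fitted bidirectionally versus DMSO.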

Test [12] is described as follows: APR_HepG2_P-H2AX_72hr: Apredica 72-hour HepG2 Assay for H2AX Phosphorylation (AID 2282916).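 Further: phospho-histone H2A.x immunostain intensity per cell marking DNA damage.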 Conditions: imaging, actives raise or lower the signal. In outline: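 Readout: phospho-H2A.x immunofluorescence (FITC secondary) plus Hoechst nuclear stain, high-content imaging at 20x, six fields/well. HepG2, 72 hr compound exposure, 0.39–200 uM, final DMSO 0.5% v/v. Gain or loss fitted relative to DMSO baseline.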

Test [13] in a line: APR_HepG2_MitoMembPot_72hr: Apredica 72-hour HepG2 Assay for Mitochondrial Membrane Potential (AID 2282917). As to conditions: imaging, actives raise or lower the signal. In outline: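 HepG2 cells dosed 72 hr with compound at 0.39–200 uM in duplicate, 0.5% v/v DMSO final. Mitochondria stained with 250 nM MitoTracker Red CMXRos for 30 min before formaldehyde fixation, imaged by high-content fluorescence; bidirectional fit versus DMSO.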

Test [14] is described as follows: APR_HepG2_MitoticArrest_72hr: Apredica 72-hour HepG2 Assay for Mitotic Arrest (AID 2282918). Conditions: high-content imaging, actives raise or lower the signal. In outline: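 HepG2 cells treated 72 h at 0.39–200 uM, 0.5% DMSO final; formaldehyde-fixed, stained with Hoechst 33342 and phospho-histone H3 antibody, imaged by high-content fluorescence; bidirectional fit versus DMSO.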

The nature of test [15]: APR_HepG2_MicrotubuleCSK_72hr: Apredica 72-hour HepG2 Assay for Microtubule CSK Stabilty (AID 2282919). Conditions: HepG2 microtubule cytoskeleton, high-content imaging, actives raise or lower the signal. The method, boiled down: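 HepG2, 72 hr cmpd exposure, 0.39–200 uM (10 pts, duplicate), 0.5% DMSO. 3.7% formaldehyde fix, 0.5% Triton perm, anti-alpha-tubulin/Cy5 plus Hoechst. HCS fluorescence intensity; bidirectional fit vs DMSO baseline; taxol as positive control.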

Test [16] is described as follows: APR_HepG2_P-H2AX_24hr: Apredica 24-hour HepG2 Assay for H2AX Phosphorylation (AID 2282920). Conditions: high-content imaging, actives raise or lower the signal. The method, boiled down: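 HepG2 cells dosed 24 h at 0.39–200 uM (10 points, duplicate, 0.5% DMSO final). Formaldehyde-fixed and permeabilized, then immunostained for phospho-H2A.x with Hoechst. Fluorescence quantified by high-content imaging, fitted bidirectionally versus DMSO.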

Test [17] can be described thus: APR_HepG2_StressKinase_72hr: Apredica 72-hour HepG2 Assay for Stress Kinase (AID 2282921). As to conditions: HepG2 stress kinase (phospho-c-Jun) imaging, actives raise or lower the signal. In outline: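 Phospho-c-Jun immunofluorescence measured by high-content imaging at 20x, six fields per well; bidirectional curve fitting against DMSO as baseline. Dosing: 0.39–200 uM, 72 h, 0.5% DMSO final.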

A short description of test [18]: APR_HepG2_StressKinase_24hr: Apredica 24-hour HepG2 Assay for Stress Kinase (AID 2282922). Conditions: HepG2 stress kinase (phospho-c-Jun) imaging, actives raise or lower the signal. In outline:
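Read-out: phospho-c-Jun immunofluorescence (Cy3 secondary) quantified by high-content imaging at 20x, nuclei defined by Hoechst 33342. Human HepG2 liver cells dosed 24 hr, 0.39–200 uM, DMSO 0.5% v/v; gain or loss of signal fitted relative to DMSO.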

Test [19] can be described thus: APR_HepG2_p53Act_72hr: Apredica 72-hour HepG2 Assay for p53 Activation (AID 2282923).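 Further: average cellular p53 protein immunofluorescence intensity in HepG2 cells.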 Conditions: high-content imaging, actives raise or lower the signal. In outline: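 Readout: p53 immunofluorescence quantified by automated high-content imaging at 20x, six fields per well, nuclei located via Hoechst. Dosing ran 72 hr over ten concentrations from 0.39 to 200 uM; bidirectional curve fitting against DMSO baseline.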

The nature of test [20]: APR_HepG2_MitoMass_72hr: Apredica 72-hour HepG2 Assay for Mitochondrial Mass (AID 2282924).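 Further: MitoTracker Red CMXRos stain intensity per cell imaged as mitochondrial mass.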 As to conditions: high-content imaging, actives raise or lower the signal. The method, boiled down:
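Read-out: MitoTracker Red fluorescence intensity from automated imaging (20x, six fields per well) in human HepG2 liver cells. Dosing ran 72 hr, 0.39–200 uM, 0.5% DMSO; bidirectional curve fitting versus DMSO baseline.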

Several values for one entry are separate records, joined by “and”; a condition that tells them apart may be missing. Equal entries are not always repeated. Records with an inconclusive call do not appear. More than one record can exist for a structure, and the calls need not agree. Activity calls are given as the source filed them. How the source made its calls, unless noted: active means hit-call score of the fitted dose curve at least 0.9, where 1 is the maximum; inactive means score below 0.9.

Data on six compounds can be found in PubChem BioAssay (EPA / NIEHS).

By AC50 is commonly meant the concentration giving half of the maximal activity seen.

On to `CCCCCCC(=O)O`, for which the outcome in test [1], in test [2], in [3], in test [4], in test [5] and in test [6] was inactive. The compound was called inactive in test [7], in test [8], in test [9], in test [10], in test [11] and in test [12]. The call in test [13], in test [14], in test [15], in [16], in test [17] and in test [18] was inactive. The result in test [19] and in test [20] was inactive.

On to `CCCCC(CC)COC(=O)CCCCC(=O)OCc1ccccc1` (configuration not stated), for which the compound was classed as inactive in test [1], in test [2], in test [3], in test [4], in test [5] and in test [6]. Moreover, the result in [7], in test [8], in test [9], in test [10], in [11] and in [12] was inactive. Besides, the compound was classed as inactive in test [13], in [14], in test [15], in [16], in test [17] and in [18]. Further, the result in test [19] and in test [20] was inactive.

On to `CCCOc1sc(C(=O)N2CCC(c3cc(CN)ccc3F)CC2)c(C)c1Br`, for which the compound was called inactive in test [1], in test [3], in test [8], in [10], in test [13] and in test [18]. In addition, the half-maximal activity concentration (AC50) in test [2] is 22.3 µM (active); in test [4], 6.74 µM (active); in test [5], 15.6 µM (active); in [6], 5.77 µM (active); in test [7] it was 7.27 µM (active); in [9], 4.2 µM (active). Further, the AC50 in test [11] is 7.86 µM (active); in [12], 22.7 µM (active); in [14], 5.79 µM (active); in [15], 6.58 µM (active); in test [16], 4.23 µM (active); in test [17], 32.1 µM (active). The half-maximal activity concentration (AC50) in test [19] is 47.1 µM (active); in test [20], 44.5 µM (active).

In the case of `FC(F)(I)C(F)(F)C(F)(F)C(F)(F)C(F)(F)C(F)(F)I`, the half-maximal activity concentration (AC50) in test [1] was 6.86 nM (active) and 252 nM (active).

Regarding `c1ccc2cc3c(ccc4ccccc43)cc2c1`, the AC50 in test [1] is 11.7 µM (active) and 2.92 µM (active); in test [2], 67.6 µM (active); in test [4] it was 48.1 µM (active); in test [6], 65.7 µM (active); in test [7] it was 63 µM (active); in test [8] it was 55.8 µM (active). Besides, the AC50 in test [9] was 103 µM (active); in test [10], 17.4 µM (active); in test [11], 9.42 µM (active); in test [13], 73.6 µM (active); in test [14], 27.6 µM (active); in [16], 51 µM (active). Besides, the compound was classed as inactive in [1], in [3], in test [5], in [12], in test [15] and in [17]. For the same compound, the compound was classed as inactive in test [18], in [19] and in test [20].

Take `CCCCOCCO`: the call in [1], in test [2], in test [3], in test [4], in [5] and in [6] was inactive. Moreover, the outcome in test [7], in test [8], in test [9], in [10], in test [11] and in test [12] was inactive. The compound was classed as inactive in [13], in [14], in [15], in [16], in [17] and in test [18]. Further, the compound was classed as inactive in [19] and in test [20].
